Among the data in PubChem BioAssay (EPA / NIEHS) are outcome and AC50 values, retold here.

The source made the active and inactive calls. Rule for the calls: active = hit-call score of the fitted dose curve at least 0.9, where 1 is the maximum; inactive = score below 0.9.

One assay can be described thus: CCTE_Shafer_MEA_acute_spike_number: CCTE's Neural Acute Assay for Total Number of Spikes, Shafer Lab (AID 2284008).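 For AC50: curve fitted for decrease in spike count so AC50 reflects inhibitors.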 An outline of the steps:
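Total spike count from 40 min recordings before and during compound exposure (0.03-40 uM), given as per-well percent change. Cortical cultures from rat, DIV 13 or 15, 37 C; adaptive detection threshold 8x rms noise.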
In the case of `CC(N)=O`, the outcome was inactive.

On to `CN(C)C(=O)NC1(c2ccccc2)CCN(CCC[C@]2(c3ccc(Cl)c(Cl)c3)CCCN(C(=O)c3ccccc3)C2)CC1`, for which the call was inactive.

In the case of `c1ccc2occc2c1`, the molecule was classed as inactive.

Turning to `OCC(CO)n1cnc(-c2ccc(F)cc2)c1-c1ccnc(Oc2ccccc2)n1`, the molecule was classed as inactive.

In the case of `Oc1ccc(O)cc1`, the molecule was called inactive.

For orientation: AC50 means the concentration at which the activity in the assay is half-maximal. Take `O=C(N[C@@H](c1ccccc1)[C@@H]1CCCCN1)c1cccc(C(F)(F)F)c1Cl`: the AC50 is 4.39 µM (active).

Consider `CCCCC(CC)COP(=O)(OCC(CC)CCCC)OCC(CC)CCCC` (centres undefined), for which the result was inactive.

In the case of `Cc1cc(Cc2ccc(N)c(C)c2)ccc1N`, the AC50 was 15.8 µM (active).

As to `CN(C)CCCN1c2ccccc2Sc2ccc(Cl)cc21`, the outcome was inactive.

For the molecule `CC(C)COC(=O)CCCCC(=O)OCC(C)C`, the call was inactive.

As for `O=C(O)CN(CC(=O)O)CC(=O)O`, the molecule was classed as inactive.

Take `CC(C)NCC(O)c1ccc(O)c(O)c1` (centres undefined): the result was inactive.

For the molecule `NC(=Nc1ccccc1)Nc1ccccc1`, the AC50 was 2.02 µM (active).

With `CN(C)C(=O)NC1(c2ccccc2)CCN(CC[C@@]2(c3ccc(F)c(F)c3)CN(C(=O)c3ccccc3)CCO2)CC1`, the AC50 was 4.16 µM (active).

In the case of `C/C=C/c1ccc(OC)cc1`, the molecule was called inactive.

On to `COc1ccc(OC(F)(F)F)cc1CN[C@H]1CCCN[C@H]1c1ccccc1`, for which the AC50 was 1.72 µM (active).

As for `CCCC(=O)O`, the call was inactive.

Another assay in a line: CCTE_Shafer_MEA_acute_firing_rate_mean: CCTE's Neural Acute Assay for Mean Firing Rate, Shafer Lab (AID 2284009).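 Note: analyzed for loss of signal so actives lower firing rate relative to DMSO.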 In a few lines:
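Spontaneous spiking of primary rat cortical networks, DIV 13/15, 37 C. Compound 0.03-40 uM, n ≥3 wells; 40 min baseline vs 40 min treated. Endpoint fitted in loss-of-signal direction against DMSO.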
`CC(N)=O`: the result was inactive.

As for `CN(C)C(=O)NC1(c2ccccc2)CCN(CCC[C@]2(c3ccc(Cl)c(Cl)c3)CCCN(C(=O)c3ccccc3)C2)CC1`, the outcome was inactive.

For the molecule `c1ccc2occc2c1`, the outcome was inactive.

As to `OCC(CO)n1cnc(-c2ccc(F)cc2)c1-c1ccnc(Oc2ccccc2)n1`, the outcome was inactive.

With `Oc1ccc(O)cc1`, the outcome was inactive.

With `O=C(N[C@@H](c1ccccc1)[C@@H]1CCCCN1)c1cccc(C(F)(F)F)c1Cl`, the AC50 is 4.39 µM (active).

As to `CCCCC(CC)COP(=O)(OCC(CC)CCCC)OCC(CC)CCCC` (centres undefined), the result was inactive.

Regarding `Cc1cc(Cc2ccc(N)c(C)c2)ccc1N`, the AC50 was 14.9 µM (active).

In the case of `CN(C)CCCN1c2ccccc2Sc2ccc(Cl)cc21`, the molecule was called inactive.

Regarding `CC(C)COC(=O)CCCCC(=O)OCC(C)C`, the result was inactive.

In the case of `O=C(O)CN(CC(=O)O)CC(=O)O`, the call was inactive.

Take `CC(C)NCC(O)c1ccc(O)c(O)c1` (centres undefined): the outcome was inactive.

Turning to `NC(=Nc1ccccc1)Nc1ccccc1`, the AC50 was 2.03 µM (active).

In the case of `CN(C)C(=O)NC1(c2ccccc2)CCN(CC[C@@]2(c3ccc(F)c(F)c3)CN(C(=O)c3ccccc3)CCO2)CC1`, the AC50 was 4.14 µM (active).

Regarding `C/C=C/c1ccc(OC)cc1`, the molecule was called inactive.

In the case of `COc1ccc(OC(F)(F)F)cc1CN[C@H]1CCCN[C@H]1c1ccccc1`, the AC50 was 1.73 µM (active).

`CCCC(=O)O`: the outcome was inactive.
